For eleven compounds, Potency results are on record in PubChem BioAssay (NCATS).

Each structure is given as a SMILES string. Records with an inconclusive call do not appear. Where a call stands in place of a potency, no number is given. The source made the active and inactive calls. Calls come from the whole dose curve.
Potency is the fitted concentration of half-maximal effect.

The test is described as follows: Validation screen for inhibitors of Lassa infection (AID 463096). The following applies: Lassa virus infection, cell-based; series mostly up to 46.1 µM.
As for `COc1cc(Cc2cnc(N)nc2N)cc(OC)c1OC`, the Potency entry was “inactive”.

`Nc1nc2c(ncn2COC(CO)CO)c(=O)[nH]1`: the Potency result is “inactive”.

As to `CCN(CC)CCNC(=O)c1cc(Cl)c(N)cc1OC`, the Potency entry was “inactive”.

As for `Cc1cn([C@H]2C=C[C@@H](CO)O2)c(=O)[nH]c1=O`, the Potency entry was “inactive”.

Regarding `CCN(CC)C(=S)SSC(=S)N(CC)CC`, the Potency was 10 µM (active).

Consider `Cc1ccccc1C(OCCN(C)C)c1ccccc1` (stereo unspecified), for which the Potency entry was “inactive”.

Turning to `Cc1cn[nH]c1`, the Potency result was “inactive”.

Regarding `CC1(C)NC(=O)N(c2ccc([N+](=O)[O-])c(C(F)(F)F)c2)C1=O`, the Potency result is “inactive”.

Regarding `CC(C)(C)NC(=O)[C@H]1CC[C@H]2[C@@H]3CC[C@H]4NC(=O)C=C[C@]4(C)[C@H]3CC[C@]12C`, the Potency entry is “inactive”.

Take `Cc1ccc(S(=O)(=O)NC(=O)NN2CCCCCC2)cc1`: the Potency result is “inactive”.

Take `CN1CCN(C2=Nc3cc(Cl)ccc3Nc3ccccc32)CC1`: the Potency result was “inactive”.
